Assay results published in PubChem BioAssay (NCI).
This is part of a sample that, as a whole, favours compounds with a hit. Of some 83,000 tested, about 20% had one in any assay.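 In brief: 96-well plates, 48 h treatment, single concentration, percent growth endpoint.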 Activity calls are given as the source filed them. The calls were made as follows: active = growth percent below 10; inactive = the rest.

Assays:
Assay in all cases: NCI-60 one-dose screen, 48 h (100 = growth as untreated, 0 = no growth, -100 = all killed)
[1] = system: RPMI-8226 leukemia
[2] = system: OVCAR-8 ovarian
[3] = system: OVCAR-5 ovarian
[4] = system: OVCAR-4 ovarian
[5] = system: SK-OV-3 ovarian
[6] = system: IGROV1 ovarian
[7] = system: OVCAR-3 ovarian
[8] = system: HS 578T breast
[9] = system: NCI/ADR-RES ovarian
[10] = system: T-47D breast
[11] = system: BT-549 breast
[12] = system: MDA-MB-435 melanoma
[13] = system: SW-620 colon
[14] = system: MCF7 breast
[15] = system: HCT-116 colon
[16] = system: HCC-2998 colon
[17] = system: KM12 colon
[18] = system: MDA-MB-468 breast
[19] = system: SR leukemia; conditions: 10 µM unless noted

Measured: growth

CC/C(=C(\c1ccc(O)cc1)c1ccc(OCCN(C)C(=O)COCCNC(=O)Cc2ccc3c(c2)CN([C@@H]2CCC(=O)NC2=O)C3=O)cc1)c1ccccc1
inactive: [1]; 1 µM 83.7% | [1]; 10 µM 51.8% | [2]; 1 µM 67.7% | [2]; 10 µM 15.1% | [3]; 1 µM 94.7% | [3]; 10 µM 65.5% | [4]; 1 µM 91.3% | [4]; 10 µM 38.7% | [5]; 1 µM 81% | [5]; 10 µM 57.8% | [6]; 1 µM 38.5% | [7]; 1 µM 85.9% | [7]; 10 µM 54.8% | [8]; 1 µM 48.7% | [9]; 1 µM 105% | [9]; 10 µM 98.7% | [10]; 1 µM 15.5% | [12]; 1 µM 97% | [12]; 10 µM 59.2% | [13]; 1 µM 57.5% | [13]; 10 µM 23.8% | [14]; 1 µM 33.4% | [14]; 10 µM 20% | [15]; 1 µM 94.2% | [15]; 10 µM 99.6% | [16]; 1 µM 64.5% | [16]; 10 µM 30.2% | [17]; 1 µM 94.3% | [17]; 10 µM 47.5%
active: [6]; 10 µM 9.45% | [8]; 10 µM 7.64% | [10]; 10 µM 7.16% | [11]; 1 µM -25.9% | [11]; 10 µM -22.3% | [18]; 1 µM -11.7% | [18]; 10 µM -28.3%

O=C(NC(=S)N1CCN(c2ncnc3c2cnn3-c2ccccc2)CC1)c1ccc(F)cc1
inactive: [1]; 10 µM unless noted 76.3% | [2]; 10 µM unless noted 67.8% | [3]; 10 µM unless noted 92.8% | [4]; 10 µM unless noted 45.8% | [5]; 10 µM unless noted 69.1% | [6]; 10 µM unless noted 79.4% | [7]; 10 µM unless noted 113% | [8]; 10 µM unless noted 70.5% | [9]; 10 µM unless noted 71.8% | [10]; 10 µM unless noted 66.6% | [11]; 10 µM unless noted 86.2% | [12]; 10 µM unless noted 77.2% | [13]; 10 µM unless noted 76.6% | [14]; 10 µM unless noted 52.4% | [15]; 10 µM unless noted 55.1% | [16]; 10 µM unless noted 99.1% | [17]; 10 µM unless noted 79.7% | [18]; 10 µM unless noted 66.7%

COc1ccc(N=Nc2c(N)nn3c(-c4ccc5c(c4)C=S=C5)ccnc23)cc1
inactive: [2]; 10 µM unless noted 28.8% | [3]; 10 µM unless noted 80.4% | [4]; 10 µM unless noted 24.3% | [5]; 10 µM unless noted 68.7% | [6]; 10 µM unless noted 27% | [7]; 10 µM unless noted 48.4% | [8]; 10 µM unless noted 24.7% | [11]; 10 µM unless noted 19.9% | [12]; 10 µM unless noted 83.8% | [13]; 10 µM unless noted 65.5% | [14]; 10 µM unless noted 31.1% | [15]; 10 µM unless noted 20.1% | [16]; 10 µM unless noted 48% | [17]; 10 µM unless noted 42.5%
active: [1]; 10 µM unless noted 9.87% | [9]; 10 µM unless noted 3.61% | [10]; 10 µM unless noted 3.67%

COc1cc(C2CC(c3ccc(S(=O)(=O)NCCNc4nc(N(C)C)nc(N5CCOCC5)n4)cc3)=Nc3c(N)nc(N)nc3N2)cc(OC)c1OC (configuration not stated)
inactive: [19] 93.3% | [1]; 10 µM unless noted 84.9% | [2]; 10 µM unless noted 103% | [3]; 10 µM unless noted 93.4% | [4]; 10 µM unless noted 95.1% | [5]; 10 µM unless noted 115% | [6]; 10 µM unless noted 105% | [8]; 10 µM unless noted 76.6% | [9]; 10 µM unless noted 92.8% | [10]; 10 µM unless noted 95% | [11]; 10 µM unless noted 95.2% | [12]; 10 µM unless noted 104% | [13]; 10 µM unless noted 99% | [14]; 10 µM unless noted 95.1% | [15]; 10 µM unless noted 90% | [16]; 10 µM unless noted 109% | [17]; 10 µM unless noted 100% | [18]; 10 µM unless noted 95.4%

COc1cccc(C(N)=Nc2ccc(OCCCCCCCCn3cncn3)cc2)c1
inactive: [19] 10.4% | [1]; 10 µM unless noted 14.2% | [3]; 10 µM unless noted 29.6% | [4]; 10 µM unless noted 55.5% | [5]; 10 µM unless noted 41.7% | [6]; 10 µM unless noted 27.3% | [8]; 10 µM unless noted 37.2% | [10]; 10 µM unless noted 52% | [13]; 10 µM unless noted 21.2% | [14]; 10 µM unless noted 18.3% | [15]; 10 µM unless noted 12.5% | [16]; 10 µM unless noted 23.4%

O=C(Nc1nc2ccccc2s1)Nc1ccccc1Cl
inactive: [19] 111% | [1]; 10 µM unless noted 91.9% | [2]; 10 µM unless noted 48.5% | [3]; 10 µM unless noted 89.6% | [4]; 10 µM unless noted 34.2% | [5]; 10 µM unless noted 49.2% | [6]; 10 µM unless noted 79.4% | [8]; 10 µM unless noted 22.7% | [9]; 10 µM unless noted 76% | [10]; 10 µM unless noted 68% | [11]; 10 µM unless noted 129% | [12]; 10 µM unless noted 100% | [13]; 10 µM unless noted 96.8% | [14]; 10 µM unless noted 69% | [15]; 10 µM unless noted 79.7% | [16]; 10 µM unless noted 97.3% | [17]; 10 µM unless noted 93.1% | [18]; 10 µM unless noted 97%

O=S(=O)(c1nc(-c2ccc(Br)cc2)oc1-c1ccc(Cl)cc1)N1CCCC(O)C1 (configuration not stated)
inactive: [19] 37.2% | [1]; 10 µM unless noted 29.7% | [2]; 10 µM unless noted 68.4% | [3]; 10 µM unless noted 87.8% | [4]; 10 µM unless noted 43% | [5]; 10 µM unless noted 101% | [6]; 10 µM unless noted 87.8% | [8]; 10 µM unless noted 82.1% | [9]; 10 µM unless noted 31.3% | [10]; 10 µM unless noted 28.8% | [11]; 10 µM unless noted 76.1% | [12]; 10 µM unless noted 60% | [13]; 10 µM unless noted 57% | [14]; 10 µM unless noted 41.5% | [15]; 10 µM unless noted 42.5% | [16]; 10 µM unless noted 33.8% | [17]; 10 µM unless noted 39% | [18]; 10 µM unless noted 45.6%
